# Reference: PubChem BioAssay (NCATS)
# Results filed as inconclusive are left out. Entries that show only a call come without a potency. The source made the active and inactive calls. Calls follow the shape of the dose curve; as a rule, active = well fitted curve in the direction sought with a large enough effect; inconclusive = small, poorly fitted or top-dose-only effect, or another doubt; inactive = no such curve, though single readings can be large; an effect the other way counts as inactive or inconclusive.
# Legend:
# [1] = Quantitative High-Throughput drug screen in 47 multiple myeloma cell lines against the NCATS MIPE library collection: ARP1_JJKsccF8 cell viability assay (AID 1918928; also: nearly all actives have a fitted effect of over 40% in size)
# How it was run: (§1)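 Myeloma cells at 500 per well in 1536-well format treated with MIPE 4.0 library by pin transfer for 48 h at 37C, 5% CO2. Viability from ATP luminescence (CellTiter-Glo), normalized to DMSO (100%) and media-only (0%) wells.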
# [2] = Quantitative High-Throughput drug screen in 47 multiple myeloma cell lines against the NCATS MIPE library collection: ARD_JJKsccE7 cell viability assay (AID 1918929)
# How it was run: (§2)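 Inhibition of cell viability is measured here. Each line was plated at 500 cells per well, treated with MIPE 4.0 drugs, kept 48 hours at 37C, then assayed for ATP content by CellTiter-Glo luminescence.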
# [3] = Quantitative High-Throughput drug screen in 47 multiple myeloma cell lines against the NCATS MIPE library collection: Karpas620_DSMZ cell viability assay (AID 1918959); also: nearly all actives have a fitted effect of over 30% in size
# How it was run: (§3)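 Primary qHTS used for cherry-picking: cells at 500/well, library compounds for 48 h (37C, 5% CO2), luminescent ATP assay.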
# [4] = Quantitative High-Throughput drug screen in 47 multiple myeloma cell lines against the NCATS MIPE library collection: KHM11_PLB cell viability assay (AID 1918962); also: nearly all actives have a fitted effect of over 35% in size
# How it was run: as §3
# [5] = Quantitative High-Throughput drug screen in 47 multiple myeloma cell lines against the NCATS MIPE library collection: JIM3_ECACC cell viability assay (AID 1918963; also: nearly all actives have a fitted effect of over 35% in size)
# How it was run: as §3
# [6] = Quantitative High-Throughput drug screen in 47 multiple myeloma cell lines against the NCATS MIPE library collection: JIM1_ECACC cell viability assay (AID 1918964)
# How it was run: as §2
# [7] = Quantitative High-Throughput drug screen in 47 multiple myeloma cell lines against the NCATS MIPE library collection: INA6_PLB cell viability assay (AID 1918965; also: nearly all actives have a fitted effect of over 55% in size)
# How it was run: (§4)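 We plated 500 myeloma cells per well, pinned in MIPE 4.0 compounds, and incubated for 48 hours at 37C. ATP was then quantified with CellTiter-Glo, with DMSO and media-only wells defining 100% and 0%.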
# [8] = Quantitative High-Throughput drug screen in 47 multiple myeloma cell lines against the NCATS MIPE library collection: JJN3_DSMZ cell viability assay (AID 1918966; also: nearly all actives have a fitted effect of over 50% in size)
# How it was run: as §2
# [9] = Quantitative High-Throughput drug screen in 47 multiple myeloma cell lines against the NCATS MIPE library collection: Karpas25_ECACC cell viability assay (AID 1918968; also: nearly all actives have a fitted effect of over 35% in size)
# How it was run: as §2
# [10] = Quantitative High-Throughput drug screen in 47 multiple myeloma cell lines against the NCATS MIPE library collection: KMS27_JCRB cell viability assay (AID 1918970); also: nearly all actives have a fitted effect of over 30% in size
# How it was run: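 Each line is seeded at 500 cells per well and treated with library compounds for 48 hours under 37 °C, 5% CO2. CellTiter-Glo is then added for 5 min at room temperature before median relative luminescence is recorded.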
# [11] = Quantitative High-Throughput drug screen in 47 multiple myeloma cell lines against the NCATS MIPE library collection: KMS12BM_JCRB cell viability assay (AID 1918971); also: nearly all actives have a fitted effect of over 35% in size
# How it was run: as §4
# [12] = Quantitative High-Throughput drug screen in 47 multiple myeloma cell lines against the NCATS MIPE library collection: KMS12PE_JCRB cell viability assay (AID 1918972); also: nearly all actives have a fitted effect of over 30% in size
# How it was run: as §4
# [13] = Quantitative High-Throughput drug screen in 47 multiple myeloma cell lines against the NCATS MIPE library collection: KMS21BM_JCRB cell viability assay (AID 1918974); settings: ATP luminescence, 48 h; viability: at 45.8 µM (top of the series) unless noted
# How it was run: as §2
# [14] = Quantitative High-Throughput drug screen in 47 multiple myeloma cell lines against the NCATS MIPE library collection: MOLP8_DSMZ cell viability assay (AID 1918977); also: nearly all actives have a fitted effect of over 45% in size
# How it was run: (§5)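 Plated at 500 cells per well, myeloma lines received MIPE 4.0 compounds by pin tool. Following 48 h culture at 37 °C, CellTiter-Glo luminescence gave viability relative to DMSO and media-only controls.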
# [15] = Quantitative High-Throughput drug screen in 47 multiple myeloma cell lines against the NCATS MIPE library collection: NCIH929_DSMZ cell viability assay (AID 1918978); also: nearly all actives have a fitted effect of over 35% in size
# How it was run: as §5
# [16] = Quantitative High-Throughput drug screen in 47 multiple myeloma cell lines against the NCATS MIPE library collection: KMM1_JCRB cell viability assay (AID 1918960); also: nearly all actives have a fitted effect of over 30% in size
# How it was run: as §1
# [17] = Quantitative High-Throughput drug screen in 47 multiple myeloma cell lines against the NCATS MIPE library collection: H1112_PLB cell viability assay (AID 1918967; also: nearly all actives have a fitted effect of over 30% in size)
# How it was run: as §2
# [18] = Quantitative High-Throughput drug screen in 47 multiple myeloma cell lines against the NCATS MIPE library collection: KMS26_JCRB cell viability assay (AID 1918975); also: nearly all actives have a fitted effect of over 45% in size
# How it was run: as §4
# [19] = Quantitative High-Throughput drug screen in 47 multiple myeloma cell lines against the NCATS MIPE library collection: MMM1_PLB cell viability assay (AID 1918976); also: nearly all actives have a fitted effect of over 35% in size
# How it was run: as §5
# [20] = Quantitative High-Throughput drug screen in 47 multiple myeloma cell lines against the NCATS MIPE library collection: KMS20_JCRB cell viability assay (AID 1918973); also: nearly all actives have a fitted effect of over 45% in size
# How it was run: as §2
# Potency is read from the fitted curve at half-maximal effect.
smiles,measurement,setting,value
Cc1ccc(C(=O)Nc2ccc(S(=O)(=O)O)c3cc(S(=O)(=O)O)cc(S(=O)(=O)O)c23)cc1NC(=O)c1cccc(NC(=O)Nc2cccc(C(=O)Nc3cc(C(=O)Nc4ccc(S(=O)(=O)O)c5cc(S(=O)(=O)O)cc(S(=O)(=O)O)c45)ccc3C)c2)c1,Potency,[1],inactive
same,Potency,[2],inactive
same,Potency,[3],inactive
same,Potency,[4],inactive
same,Potency,[5],16.6 µM (active)
same,Potency,[6],inactive
same,Potency,[7],4.69 µM (active)
same,Potency,[8],inactive
same,Potency,[9],inactive
same,Potency,[10],inactive
same,Potency,[11],inactive
same,Potency,[12],inactive
same,Potency,[13],inactive
same,Potency,[14],inactive
same,Potency,[15],inactive
Cn1c(=O)c2c(ncn2C)n(C)c1=O,Potency,[1],inactive
same,Potency,[2],inactive
same,Potency,[3],inactive
same,Potency,[16],inactive
same,Potency,[4],inactive
same,Potency,[7],inactive
same,Potency,[8],inactive
same,Potency,[17],inactive
same,Potency,[11],inactive
same,Potency,[12],inactive
same,Potency,[15],inactive
O=C(CCCN1CCC(O)(c2ccc(Cl)cc2)CC1)c1ccc(F)cc1,Potency,[1],23.5 µM (active)
same,Potency,[2],16.6 µM (active)
same,Potency,[3],20.9 µM (active)
same,Potency,[7],18.7 µM (active)
same,Potency,[17],inactive
same,Potency,[9],2.96 µM (active)
same,Potency,[11],inactive
same,Potency,[14],inactive
CC(CCc1ccc(O)cc1)NCCc1ccc(O)c(O)c1 (stereo not given),Potency,[1],20.9 µM (active)
same,Potency,[2],16.6 µM (active)
same,Potency,[3],13.2 µM (active)
same,Potency,[16],29.6 µM (active)
same,Potency,[7],18.7 µM (active)
same,Potency,[8],14.8 µM (active)
same,Potency,[9],18.7 µM (active)
same,Potency,[10],18.7 µM (active)
same,Potency,[11],14.8 µM (active)
same,Potency,[12],20.9 µM (active)
O=C1c2c(O)ccc(O)c2C(=O)c2c(NCCNCCO)ccc(NCCNCCO)c21,Potency,[1],0.469 µM (active)
same,Potency,[2],20.9 µM (active)
same,Potency,[3],5.26 µM (active)
same,Potency,[16],4.18 µM (active)
same,Potency,[4],0.833 µM (active)
same,Potency,[6],1.66 µM (active)
same,Potency,[7],0.0526 µM (active)
same,Potency,[8],4.18 µM (active)
same,Potency,[17],0.332 µM (active)
same,Potency,[9],0.296 µM (active)
same,Potency,[10],0.59 µM (active)
same,Potency,[11],1.05 µM (active)
same,Potency,[12],2.96 µM (active)
same,Potency,[13],1.48 µM (active)
same,Potency,[18],2.35 µM (active)
same,Potency,[14],1.32 µM (active)
same,Potency,[15],0.526 µM (active)
Cc1cn([C@H]2C=C[C@@H](CO)O2)c(=O)[nH]c1=O,Potency,[1],inactive
same,Potency,[2],inactive
same,Potency,[3],inactive
same,Potency,[16],inactive
same,Potency,[6],inactive
same,Potency,[17],inactive
same,Potency,[9],12.1 µM (active)
same,Potency,[10],inactive
same,Potency,[12],inactive
same,viability,[13],91.7% [at 92.2 µM] (active)
same,Potency,[18],inactive
same,Potency,[14],inactive
same,Potency,[15],inactive
CC[C@@]1(O)C(=O)OCc2c1cc1n(c2=O)Cc2cc3c(CN(C)C)c(O)ccc3nc2-1,Potency,[1],2.96 µM (active)
same,Potency,[2],2.64 µM (active)
same,Potency,[3],3.72 µM (active)
same,Potency,[16],1.32 µM (active)
same,Potency,[4],1.66 µM (active)
same,Potency,[5],5.26 µM (active)
same,Potency,[6],0.743 µM (active)
same,Potency,[7],0.0296 µM (active)
same,Potency,[8],5.9 µM (active)
same,Potency,[17],0.418 µM (active)
same,Potency,[9],0.662 µM (active)
same,Potency,[10],0.0833 µM (active)
same,Potency,[11],1.87 µM (active)
same,Potency,[12],2.64 µM (active)
same,Potency,[18],20.9 µM (active)
same,Potency,[19],18.7 µM (active)
same,Potency,[14],1.32 µM (active)
same,Potency,[15],0.743 µM (active)
CN(CCOc1ccc(NS(C)(=O)=O)cc1)CCc1ccc(NS(C)(=O)=O)cc1,Potency,[1],inactive
same,Potency,[2],inactive
same,Potency,[3],inactive
same,Potency,[16],inactive
same,Potency,[6],inactive
same,Potency,[7],inactive
same,Potency,[8],inactive
same,Potency,[9],inactive
same,Potency,[12],inactive
same,Potency,[18],inactive
same,Potency,[14],inactive
same,Potency,[15],inactive
Cc1cc(C(C)(C)C)cc(C)c1CC1=NCCN1,Potency,[1],inactive
same,Potency,[2],inactive
same,Potency,[3],inactive
same,Potency,[4],inactive
same,Potency,[17],inactive
same,Potency,[9],inactive
same,Potency,[12],inactive
same,Potency,[18],inactive
same,Potency,[14],inactive
same,Potency,[15],inactive
CCC1(C)CC(=O)NC1=O (stereo not given),Potency,[1],inactive
same,Potency,[2],0.0037 µM (active)
same,Potency,[3],inactive
same,Potency,[16],inactive
same,Potency,[4],inactive
same,Potency,[5],inactive
same,Potency,[7],inactive
same,Potency,[17],inactive
same,Potency,[9],inactive
same,Potency,[10],inactive
same,Potency,[11],1.18 µM (active)
same,Potency,[12],inactive
same,Potency,[18],inactive
same,Potency,[15],inactive
CC12CC3CC(C)(C1)CC(N)(C3)C2,Potency,[1],inactive
same,Potency,[2],inactive
same,Potency,[3],inactive
same,Potency,[6],inactive
same,Potency,[7],20.9 µM (active)
same,Potency,[9],20.9 µM (active)
same,Potency,[11],inactive
CC1(CN2CCC(n3c(=O)[nH]c4ccccc43)CC2)OCc2ccccc2-n2cccc21 (stereo not given),Potency,[1],inactive
same,Potency,[2],inactive
same,Potency,[16],inactive
same,Potency,[4],inactive
same,Potency,[7],14.8 µM (active)
same,Potency,[17],8.33 µM (active)
same,Potency,[9],13.2 µM (active)
same,Potency,[11],16.6 µM (active)
same,Potency,[12],inactive
same,Potency,[18],5.9 µM (active)
NC(=O)OCC(COC(N)=O)c1ccccc1,Potency,[1],inactive
same,Potency,[2],inactive
same,Potency,[3],inactive
same,Potency,[16],inactive
same,Potency,[4],inactive
same,Potency,[5],inactive
same,Potency,[7],inactive
same,Potency,[17],inactive
same,Potency,[10],inactive
same,Potency,[11],inactive
same,Potency,[12],inactive
same,Potency,[15],inactive
Cc1cc(C(C)(C)C)c(O)c(C)c1CC1=NCCN1,Potency,[1],inactive
same,Potency,[2],inactive
same,Potency,[16],inactive
same,Potency,[4],inactive
same,Potency,[5],inactive
same,Potency,[17],inactive
same,Potency,[9],inactive
same,Potency,[11],inactive
same,Potency,[12],inactive
same,Potency,[14],inactive
same,Potency,[15],inactive
Cn1cnc2c1c(=O)[nH]c(=O)n2C,Potency,[1],14.8 µM (active)
same,Potency,[2],7.43 µM (active)
same,Potency,[3],7.43 µM (active)
same,Potency,[16],7.43 µM (active)
same,Potency,[6],4.69 µM (active)
same,Potency,[7],7.43 µM (active)
same,Potency,[8],16.6 µM (active)
same,Potency,[17],18.7 µM (active)
same,Potency,[9],9.35 µM (active)
same,Potency,[10],9.35 µM (active)
same,Potency,[11],18.7 µM (active)
same,Potency,[12],5.9 µM (active)
same,Potency,[20],5.9 µM (active)
same,Potency,[13],9.35 µM (active)
same,Potency,[18],20.9 µM (active)
same,Potency,[14],16.6 µM (active)
same,Potency,[15],16.6 µM (active)
